High-throughput results (PubChem BioAssay)
FBW7 activator – activators of human E3 ligase FBW7. normalized activity (activation), % at 26.1 µM. Q969H0. AlphaScreen FBW7–phospho-cyclin E peptide binding, activator screen. actives 0.13% (n = 650,000); in the data active = normalized activity above about 1.9%;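 note: purified mutant Fbw7 with reduced substrate affinity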
Target sequence (Q969H0 whole entry, looked up): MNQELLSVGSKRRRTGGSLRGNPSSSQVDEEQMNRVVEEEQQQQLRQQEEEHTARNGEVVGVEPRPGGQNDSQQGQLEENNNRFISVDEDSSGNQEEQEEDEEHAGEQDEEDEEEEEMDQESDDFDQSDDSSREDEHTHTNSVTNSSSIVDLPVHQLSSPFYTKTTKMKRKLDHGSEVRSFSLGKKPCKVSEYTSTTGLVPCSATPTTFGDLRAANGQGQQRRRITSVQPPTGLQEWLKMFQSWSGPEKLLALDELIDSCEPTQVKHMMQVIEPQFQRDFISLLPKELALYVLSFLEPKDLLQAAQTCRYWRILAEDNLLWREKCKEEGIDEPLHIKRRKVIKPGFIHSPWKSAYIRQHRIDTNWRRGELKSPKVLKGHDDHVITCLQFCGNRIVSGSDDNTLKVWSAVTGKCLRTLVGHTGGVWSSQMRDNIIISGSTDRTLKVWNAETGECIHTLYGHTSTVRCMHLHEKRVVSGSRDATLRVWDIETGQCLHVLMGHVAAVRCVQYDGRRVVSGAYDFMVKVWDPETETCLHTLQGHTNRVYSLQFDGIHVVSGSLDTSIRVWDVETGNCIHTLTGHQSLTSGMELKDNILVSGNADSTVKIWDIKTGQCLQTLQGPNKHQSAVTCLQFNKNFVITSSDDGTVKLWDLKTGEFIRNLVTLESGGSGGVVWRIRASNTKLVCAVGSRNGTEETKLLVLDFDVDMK
GPR151 activ – activates the human receptor GPR151; Q8TDV0; PathHunter beta-arrestin GPR151 cells, luminescence; activation, % at 11.2 µM; actives 1% (n = 650,000); AID 1508602; in the data active = activation above about 4.9%;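 note: 0% = median of compound wells and 100% = cells with positive control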
MITF inh – inhibitors of human MITF; O75030; AlphaScreen MITF homodimerization, bead proximity signal; inhibition, % at 2.6 µM; actives 0.91% (n = 650,000); in the data active = inhibition above about 50%;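 note: 0% = vehicle wells with protein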
TEAD-YAP block – TEAD-YAP interaction inhibition. HEK-TIYL cells, TEAD-Gal4/YAP UAS-luciferase luminescence. inhibition, % at 9.12 µM. actives 1.4% (n = 640,000). AID 1259422; in the data active = inhibition above about 32%;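 note: 0% = median of test compound wells and 100% = reference inhibitor wells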
GPR151 conf act – human GPR151 activation, confirmation screen; shares compounds with GPR151 activ; GPR151 PathHunter beta-arrestin cells, luminescence, 90 min; % of EA-reagent control over plate median; activation, % at 11.2 µM; 6,700 tested, under 10 active; AID 1508609;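 active = mean percent activation across replicates above the confirmation screen cutoff of 4.91%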
GPR119 ag – GPR119 activation, counter-screen for GPR151 activators. shares compounds with GPR151 activ. GPR119 PathHunter beta-arrestin cells, luminescence, 90 min; 0 = compound-well median, 100 = enzyme-acceptor control. activation, % at 11.2 µM. actives 0.3% (n = 6,700). AID 1508611;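 active = mean percent activation in the counterscreen above 29.09%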;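 note: counterscreen on off-target GPR119 to flag nonselective hits from the GPR151 activator screen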
* hit, by the source's call. An excerpt weighted towards active compounds, which were near 3.5% of everything screened.

How did COCCn1c(C)cc(C2=NNC(=Nc3ccc(C)cc3)SC2)c1C do in these assays?
FBW7 activator: 0; GPR151 activ: 0; MITF inh: -5; TEAD-YAP block: -3

Results for CCCCN(C)Cc1c(C(=O)N2CCN(C3CCCCC3)CC2)nc2ccccn12 ?
FBW7 activator: 0; GPR151 activ: 7.3*; MITF inh: 14; TEAD-YAP block: 4; GPR151 conf act: 1; GPR119 ag: 6

How did COc1ccccc1CNC(=O)CN(c1cc(C(F)(F)F)ccc1Cl)S(C)(=O)=O do in these assays?
FBW7 activator: 0; GPR151 activ: 7.6*; MITF inh: 3; TEAD-YAP block: -6; GPR151 conf act: 0; GPR119 ag: 9

Results for COc1ccc(CNCc2ccco2)cc1OCc1ccccc1 ?
FBW7 activator: 0; GPR151 activ: -1; MITF inh: 41; TEAD-YAP block: -12

What do the screens show for `COc1ccc(CC(=O)Nc2cc(Nc3ccccc3C(=O)NC[C@H](O)C(=O)N(C)C)ccn2)cc1`?
FBW7 activator: 0; GPR151 activ: 0; MITF inh: 27; TEAD-YAP block: -3

What do the screens show for `CCOc1ccccc1NC(=O)c1sc2ncnc(N3CCN(c4ccccc4OC)CC3)c2c1C`?
FBW7 activator: 0; GPR151 activ: 1; MITF inh: 3; TEAD-YAP block: 3

Results for COC(=O)c1cc(S(=O)(=O)N(C)Cc2ccccc2)c[nH]1 ?
FBW7 activator: 0; GPR151 activ: 2; MITF inh: 10; TEAD-YAP block: -4

Results for COC(=O)CCC(=O)Nc1ccc(OC)c(Cl)c1 ?
FBW7 activator: 0; GPR151 activ: 6.0*; MITF inh: -2; TEAD-YAP block: 6; GPR151 conf act: 0; GPR119 ag: 12

What do the screens show for `COC(=O)c1c(S(=O)(=O)N2C[C@@H](C)O[C@@H](C)C2)sc2c1CCN(C1CCCC1)C2`?
FBW7 activator: 0; GPR151 activ: 0; MITF inh: 5; TEAD-YAP block: 10

What do the screens show for `COCCn1c(=N)c(C(=O)NCc2ccco2)cc2c(=O)n3ccccc3nc21`?
FBW7 activator: 0; GPR151 activ: 7.3*; MITF inh: 6; TEAD-YAP block: -13; GPR151 conf act: 0; GPR119 ag: -8

What do the screens show for `FC(F)(F)c1ccc(Cn2cnc3c(Nc4ccc(N5CCOCC5)cc4)nc(-c4ccc(N5CCOCC5)nc4)nc32)cc1`?
FBW7 activator: 0; GPR151 activ: -2; MITF inh: 18; TEAD-YAP block: 5

How did O=C(CS(=O)(=O)c1ccccc1)Nc1nc(-c2ccc(F)cc2)cs1 do in these assays?
FBW7 activator: 0; GPR151 activ: 9.7*; MITF inh: 2; TEAD-YAP block: -18; GPR151 conf act: 0; GPR119 ag: 6

What do the screens show for `O=C1NCC(O)=C1C=NCCO`?
FBW7 activator: 0; GPR151 activ: 6.2*; MITF inh: 11; TEAD-YAP block: 3; GPR151 conf act: 1; GPR119 ag: 3

What do the screens show for `Cc1ncc(-c2ccncc2)c(C2CCN(C(=O)Cc3ccccn3)CC2)n1`?
FBW7 activator: 0; GPR151 activ: 0; MITF inh: -5; TEAD-YAP block: 0

How did CCOC(=O)c1sc(NC(=O)CSc2nnc(CNC(=O)c3ccco3)n2-c2ccccc2OC)c(C(=O)OCC)c1C do in these assays?
FBW7 activator: 0; GPR151 activ: 8.7*; MITF inh: -2; TEAD-YAP block: 5; GPR151 conf act: -1; GPR119 ag: -13

Results for CC(=O)N1CCCN(S(=O)(=O)c2cccc3cnccc23)CC1 ?
FBW7 activator: -1; GPR151 activ: 5.4*; MITF inh: 3; TEAD-YAP block: -5; GPR151 conf act: 0; GPR119 ag: 5

Results for CC(NC(=O)C(=O)NCCN(C)C)C(c1cccs1)N1CCOCC1 (stereo unspecified) ?
FBW7 activator: 1; GPR151 activ: 0; MITF inh: 8; TEAD-YAP block: -3

How did Cc1ccc(-c2nnc3sc(NC(=O)CC(C)C)nn23)cc1 do in these assays?
FBW7 activator: 0; GPR151 activ: 27*; MITF inh: -1; TEAD-YAP block: 5; GPR151 conf act: 1; GPR119 ag: 4

Results for Cc1ccc2cc(C)c3nn(Cc4ccncc4)c(=O)n3c2c1C ?
FBW7 activator: 0; GPR151 activ: 2; MITF inh: -5; TEAD-YAP block: -8

What do the screens show for `CCOC(=O)c1ccc(-n2c(C)cn3c4c(=O)n(CCC(C)C)c(=O)n(C)c4nc23)cc1`?
FBW7 activator: 0; GPR151 activ: 5.1*; MITF inh: 1; TEAD-YAP block: 10; GPR151 conf act: 0; GPR119 ag: 5

What do the screens show for `CC(O)CCc1nc2ccc([N+](=O)[O-])cc2[nH]1` (stereo unspecified)?
FBW7 activator: 0; GPR151 activ: 5.1*; MITF inh: 0; TEAD-YAP block: -10; GPR151 conf act: -1; GPR119 ag: -4

How did Cc1csc(NC(=O)CSc2nc(-c3ccco3)nc3c2c(=O)n(C)c(=O)n3C)n1 do in these assays?
FBW7 activator: 0; GPR151 activ: 6.6*; MITF inh: -4; TEAD-YAP block: -8; GPR151 conf act: 0; GPR119 ag: 2

How did CC(C)c1ccc(-c2nn(-c3ccccc3)c(=O)c3ccccc23)cc1 do in these assays?
FBW7 activator: 0; GPR151 activ: 5.2*; MITF inh: -6; TEAD-YAP block: 2; GPR151 conf act: 1; GPR119 ag: -5

How did O=C(NCCC1=CCCCC1)C1CC(=O)N(C2CCCC2)C1 (stereo unspecified) do in these assays?
FBW7 activator: 0; GPR151 activ: 5.5*; MITF inh: -1; TEAD-YAP block: 0; GPR151 conf act: 0; GPR119 ag: 7

How did COc1ccc(CCNc2cc(N3CCCC3CO)ncn2)cc1 (stereo unspecified) do in these assays?
FBW7 activator: 1; GPR151 activ: 14*; MITF inh: 4; TEAD-YAP block: -49; GPR151 conf act: 0; GPR119 ag: -9

How did CCCCc1nc2ccccc2c(C(=O)O)c1C do in these assays?
FBW7 activator: 0; GPR151 activ: 3; MITF inh: 8; TEAD-YAP block: 7

Results for Nc1nc2ccc(Oc3ccccc3)cc2s1 ?
FBW7 activator: 0; GPR151 activ: 8.9*; MITF inh: 3; TEAD-YAP block: 1; GPR151 conf act: 0; GPR119 ag: -3

How did CC(=O)c1cccc(-c2cnn3c(NCCc4ccccn4)ccnc23)c1 do in these assays?
FBW7 activator: 0; GPR151 activ: 0; MITF inh: 11; TEAD-YAP block: -37

What do the screens show for `Cc1ccc(N2C(=O)c3ccc(C(=O)N4CCCCC4C)cc3C2=O)cc1` (stereo unspecified)?
FBW7 activator: 0; GPR151 activ: 5.0*; MITF inh: 15; TEAD-YAP block: 3; GPR151 conf act: 0; GPR119 ag: 11

Results for Cc1nc(-c2c(C(F)(F)F)oc3c(C)c(C)ccc3c2=O)cs1 ?
FBW7 activator: 0; GPR151 activ: -1; MITF inh: -5; TEAD-YAP block: -11
